High-throughput results as filed in PubChem.
CIT2 TOR yeast: modulators of TOR pathway CIT2-GFP in S. cerevisiae | hit rate 0.065% among 320,000 | AID 2029 | S. cerevisiae CIT2-GFP strain, flow cytometry, 3 h; 100 means same as DMSO wells | GFP response vs DMSO, % at 10 µM;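 active = GFP response relative to DMSO above a set limit, near the screen mean plus 3 SD, cut at about 150% in these data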;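 note: ratio of well median GFP fluorescence to mean of DMSO wells on the plate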
MEP2 TOR yeast: alters MEP2-GFP fluorescence in TOR pathway yeast screen; S. cerevisiae MEP2-GFP strain, flow cytometry GFP, 3 h; 100% = DMSO control level; GFP response vs DMSO, % at 10 µM; hit rate 0.51% among 330,000; AID 2016;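 active = GFP response versus DMSO above a set limit, roughly screen mean plus 3 SD, cut at about 180% in these data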;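 note: median GFP fluorescence of the barcode-gated MEP2-GFP cells per well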
RPL19A-GFP yeast: alters RPL19A-GFP fluorescence in TOR pathway yeast screen. S. cerevisiae RPL19A-GFP strain, flow cytometry, 3 h; hits give low values. percent response vs DMSO, % at 10 µM. hit rate 0.3% among 330,000;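 active = percent response vs DMSO below 50%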;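 note: median channel GFP fluorescence of the barcoded RPL19A-GFP strain; ratio of sample median GFP to plate DMSO average so 100% = DMSO; lower means less RPL19A-GFP as with rapamycin TOR inhibition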
AGP1-GFP MLPCN: yeast TOR pathway AGP1-GFP modulation | S. cerevisiae AGP1-GFP multiplex flow cytometry, 3 h; GFP as percent of DMSO wells | GFP response vs DMSO, % at 10 µM | hit rate 0.02% among 320,000 | AID 2066;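 active = GFP response relative to DMSO above a set limit, near screen average plus 3 SD, cut at about 150% in these data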;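 note: median GFP channel fluorescence of the gated AGP1 strain per well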
LAP4-GFP MLPCN: yeast TOR pathway LAP4-GFP modulation; S. cerevisiae LAP4-GFP multiplex, flow cytometry GFP, 3 h; median GFP as percent of DMSO wells; GFP response vs DMSO, % at 10 µM; hit rate 0.34% among 320,000;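 active = GFP response vs DMSO above a set limit, about the screen mean plus 3 SD, cut at about 150% in these data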
VLA-4 inh: inhibition in a human VLA-4 binding assay; P13612; VLA-4 expressing cells, ligand binding flow cytometry; inhibition, % (about 7 µM as worked out from the volumes in the protocol); hit rate 0.2% among 330,000; AID 2557; in the data active = inhibition above about 50%
LAP4 cherry2: reconfirmed LAP4-GFP TOR pathway modulator in yeast. hit rate 20% among 590. S. cerevisiae LAP4-GFP strain, flow cytometry GFP, 3 h. GFP response vs DMSO, % at 10 µM. shares compounds with LAP4-GFP MLPCN;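 active = GFP signal as percent of the solvent control above about 150%, meaning raised reporter expression, limit read from the data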;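 note: ratio of well median GFP fluorescence to plate DMSO mean so 100% = DMSO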
MEP2 cherry2: reconfirmed MEP2-GFP TOR pathway modulator in yeast | shares compounds with LAP4-GFP MLPCN | S. cerevisiae MEP2-GFP strain, flow cytometry GFP, 3 h | GFP response vs DMSO, % at 10 µM | hit rate 10% among 590 | AID 2622;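 active = GFP signal above 150% of the solvent control wells, that is a rise of more than half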;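 note: median channel GFP fluorescence of all gated yeast cells per well; ratio of median GFP to plate DMSO average so 100% = DMSO level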
RPL19A-GFP pick2: yeast RPL19A-GFP TOR reporter modulation, second cherry pick | AID 2623 | shares compounds with LAP4-GFP MLPCN | GFP response vs DMSO, % at 10 µM | hit rate 3% among 590 | S. cerevisiae RPL19A-GFP strain, flow cytometry GFP, 3 h; hits give low values; 100% means same as DMSO wells;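 active = under 65% GFP response relative to DMSO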;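 note: median GFP channel fluorescence per well over the all cells gate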
CIT2 GFP CP2: yeast CIT2-GFP TOR reporter modulation, second cherry pick | shares compounds with LAP4-GFP MLPCN | S. cerevisiae CIT2-GFP strain, flow cytometry GFP, 3 h; DMSO control wells read 100% | GFP response vs DMSO, % at 10 µM | hit rate 8% among 590 | AID 2624;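 active = GFP response vs DMSO above about 150%, limit read from the data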;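 note: median green fluorescence per well over all gated yeast cells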
AGP1-GFP pick2: second confirmation of modulators of TOR reporter AGP1-GFP in yeast | shares compounds with LAP4-GFP MLPCN | S. cerevisiae AGP1-GFP strain, flow cytometry GFP, 3 h | percent response vs DMSO, % at 10 µM | 590 tested, under 10 active | AID 2643;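 active = over 150 percent of DMSO response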;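 note: median GFP channel fluorescence over all cells without mother daughter split; sample median GFP divided by mean DMSO control so 100% equals DMSO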
s288c autofluor: counter-screen for compound autofluorescence in yeast s288c cells; shares compounds with LAP4-GFP MLPCN; S. cerevisiae s288c, 520 nm autofluorescence, flow cytometry, 3 h; hits give high values; zero means same as solvent-only cells; 610 tested, under 10 active; fluorescence change (kMESF span) at 33 µM; AID 2757;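 active = fluorescence span over the dose series, or activity score, above about 33, limit read from the data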
* marks the source's active call; other numbers are inactive results; [ ] = remark or other dose. Most compounds without a hit are left out; they make up all but 1.1% or so of the library.

How did Cc1ccc(S(=O)(=O)N2CCC[C@H]2C(=O)OCC(=O)Nc2ccc3c(c2)OCO3)cc1 do in these assays?
CIT2 TOR yeast: 89; MEP2 TOR yeast: 98; RPL19A-GFP yeast: 96; AGP1-GFP MLPCN: 91; LAP4-GFP MLPCN: 92; VLA-4 inh: 0

Results for O=C(CN1CCC(NC(=O)Nc2ccccc2)CC1)Nc1ccc([N+](=O)[O-])cc1 ?
CIT2 TOR yeast: 107; MEP2 TOR yeast: 107; RPL19A-GFP yeast: 104; AGP1-GFP MLPCN: 98; LAP4-GFP MLPCN: 100; VLA-4 inh: -9

What do the screens show for `Nc1nc(N)c2nc(-c3ccccc3)c(N)nc2n1`?
CIT2 TOR yeast: 116; MEP2 TOR yeast: 332*; RPL19A-GFP yeast: 61; AGP1-GFP MLPCN: 44; LAP4-GFP MLPCN: 115; VLA-4 inh: -8; LAP4 cherry2: 97; MEP2 cherry2: 98; RPL19A-GFP pick2: 98; CIT2 GFP CP2: 93; AGP1-GFP pick2: 99

How did CN1CCN(CCCNC(=O)C2CCN(c3nnc(-n4cccc4)s3)CC2)CC1 do in these assays?
CIT2 TOR yeast: 106; MEP2 TOR yeast: 107; RPL19A-GFP yeast: 103; AGP1-GFP MLPCN: 100; LAP4-GFP MLPCN: 105; VLA-4 inh: -168

How did COc1cccc(CNC(=O)C2CSC3(C)CCC(=O)N23)c1 (stereo not drawn) do in these assays?
CIT2 TOR yeast: 104; MEP2 TOR yeast: 107; RPL19A-GFP yeast: 100; AGP1-GFP MLPCN: 105; LAP4-GFP MLPCN: 103; VLA-4 inh: -58

What do the screens show for `Nc1c(C(=O)NC2CC2)sc2nc3c(c(-c4ccco4)c12)CC/C3=C/c1ccco1`?
CIT2 TOR yeast: 86; MEP2 TOR yeast: 261*; RPL19A-GFP yeast: 71; AGP1-GFP MLPCN: 38; LAP4-GFP MLPCN: 195*; VLA-4 inh: -316; LAP4 cherry2: 141; MEP2 cherry2: 113; RPL19A-GFP pick2: 106; CIT2 GFP CP2: 119; AGP1-GFP pick2: 101

Results for CC(C)CNC(=O)CN(C1CCCCC1)S(C)(=O)=O ?
CIT2 TOR yeast: 109; MEP2 TOR yeast: 100; RPL19A-GFP yeast: 102; AGP1-GFP MLPCN: 104; LAP4-GFP MLPCN: 100; VLA-4 inh: 5

What do the screens show for `CNc1nc(-c2ccc(Cl)cc2)cs1`?
CIT2 TOR yeast: 100; MEP2 TOR yeast: 101; RPL19A-GFP yeast: 94; AGP1-GFP MLPCN: 87; LAP4-GFP MLPCN: 104; VLA-4 inh: 7

What do the screens show for `O=C(CS(=O)c1ccccc1[N+](=O)[O-])Oc1ccc(Br)cc1` (stereo not drawn)?
CIT2 TOR yeast: 92; MEP2 TOR yeast: 92; RPL19A-GFP yeast: 91; AGP1-GFP MLPCN: 100; LAP4-GFP MLPCN: 170*; VLA-4 inh: 1; s288c autofluor: 0.71

Results for COc1ccc2c(c1)c(/C=C/c1cc[n+](C)cc1)cn2C ?
CIT2 TOR yeast: 196*; MEP2 TOR yeast: 214*; RPL19A-GFP yeast: 118; AGP1-GFP MLPCN: 118; LAP4-GFP MLPCN: 138; VLA-4 inh: inactive; s288c autofluor: 6.8
